ULK1 primary – human ULK1 kinase inhibition, primary screen. O75385. AlphaScreen Atg13 phosphorylation by ULK1, luminescence. inhibition, % at 5.96 µM. 30,000 tested, 1.9% active. AID 1259251; in the data active means inhibition above about 43%;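 further: 0% = median of compound wells and 100% = no enzyme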
ASK1 inh – inhibitors of human ASK1 kinase; 22,000 tested, 0.99% active; inhibition, % at 7.44 µM; AlphaScreen MKK6 phosphorylation by ASK1, luminescence; Q99683; AID 1159602; in the data active means inhibition above about 35%;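 further: 0% = median of compound wells and 100% = no enzyme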
* hit, by the source's call. Hits are enriched below; roughly 2.5% of the tested compounds scored in any of these assays.

For COc1ccc(Cc2nccc3cc(OC)c(OC)cc23)cc1OC the results were ULK1 primary 68.6*.
CCN=C1Nc2ccc(Cl)cc2C(C)(c2ccccc2)O1 (stereo unspecified) was read as ULK1 primary -12.7.
Cc1c(-[n+]2c(C)cc(-c3cccs3)cc2C)c(=O)n(-c2ccccc2)n1C was read as ULK1 primary 4.2.
`COc1ccc(-c2ccc(C=C3C(=O)NC(=S)NC3=O)o2)cc1Cl` gave ULK1 primary 32.1.
`CN(C)[C@@H]1C(=O)C(C(N)=O)=C(O)[C@@]2(O)C(=O)C3=C(O)c4c(O)cccc4[C@@](C)(O)[C@H]3[C@H](O)[C@@H]12` gave ULK1 primary 50.8*.
Screening O=C1OC(c2ccc(O)c(S(=O)(=O)O)c2)(c2ccc(O)c(S(=O)(=O)O)c2)c2c(Br)c(Br)c(Br)c(Br)c21 returned ULK1 primary 63.8*.
`CCC(CC)N1CCN(Cc2ccc(OC)cc2)CC1` gave ULK1 primary 4.1.
Cc1nc(C)n(-c2ccc(Nc3cc(-c4cn[nH]c4)c(F)cn3)cc2)n1 (tested in a mixture with another compound) was read as ULK1 primary 24.4 and ASK1 inh 5.7.
Oc1cc(Cl)ccc1Oc1ccc(Cl)cc1Cl was read as ULK1 primary 44.2*.
Screening NC1CCCC1c1ccccc1 (stereo unspecified) returned ULK1 primary -6.2.
Cn1cc(CCN2CCN(c3ccccc3Cl)CC2)cn1 was read as ULK1 primary -12.6.
For COc1cccc(CN(C)C(=O)c2cn(CCN3CCCC3)c3cc(-c4cn[nH]c4)ccc23)c1 the results were ULK1 primary 6.0 and ASK1 inh -11.9.
For [Tl+] the results were ULK1 primary -1.8.
For CN1C[C@H](C(=O)N[C@]2(C)O[C@@]3(O)C4CCCN4C(=O)[C@H](Cc4ccccc4)N3C2=O)C=C2c3cccc4[nH]cc(c34)C[C@H]21 (stereo partly specified) the results were ULK1 primary 23.1.
C1CN1c1nc(N2CC2)nc(N2CC2)n1 was read as ULK1 primary 10.0.
CCC(Br)(CC)C(=O)NC(N)=O was read as ULK1 primary 81.8*.
NCCc1cc(O)c(O)cc1O was read as ULK1 primary 90.9*.
Screening Oc1ccc(Cl)cc1Cc1ccccc1 returned ULK1 primary -34.3.

Screening data deposited in PubChem by The Scripps Research Institute Molecular Screening Center.
